Assay results taken from PubChem BioAssay AID2314 (National Center for Advancing Translational Sciences (NCATS), 2010).
Out of some 300,000 compounds screened, about 37,000 (12%) were called active. The full list was thinned out, with actives kept by preference. Unmarked numbers belong to inactive results. Cut-off read from the data, not from the text of the source: active = max response mostly above about 13% (no sharp cut-off); inactive = mostly below about 14%.

Experiment: Cycloheximide Counterscreen for Small Molecule Inhibitors of Shiga Toxin; note: read at 38.3 µM for the half of the compounds with a filed dose; 0% is about no effect
Details: cell reporter, cycloheximide protein synthesis inhibition counterscreen; active compounds read high

First: O=C(N/N=C/c1ccc(OCC2COCCO2)cc1)c1ccc(Br)cc1 (stereo unspecified)
Second: CCOc1ccc(C(=O)Nc2ccc(CN3CCOCC3)cc2)cc1Cl
The max response of the first is lower: 3.9% for the first, 6.5% for the second.

First: Cc1c(Cl)c([N+](=O)[O-])nn1Cc1ccc(C(=O)N/N=C\c2cc(Cl)ccc2O)o1
Second: Cc1nn(Cc2ccc(Cl)cc2)c(Cl)c1/C=N/NC(=O)c1cccnc1
The max response of the first is higher: 9.36% for the first, -2.03% for the second.

First: CC1CCc2c(sc(NC(=O)c3ccc(Cn4cc(Br)cn4)o3)c2C(N)=O)C1 (stereo unspecified)
Second: O=C(N/N=C/c1ccc2c(c1)OCO2)c1ccc(Cn2cc([N+](=O)[O-])cn2)o1
The max response of the first is lower: 0.185% for the first, 12.3% for the second.

Going from C=CCNC(=S)NNc1ncnc2sc3c(c12)CC(C)(C)OC3 to C=CCOc1ccc(/C=C2/C(=O)ON=C2C)cc1OCC, the max response rises from -1.51% to -0.862%.

Going from COc1ccccc1CNS(=O)(=O)CC12CCC(CC1=O)C2(C)C (stereo unspecified) to COCCCNC(=O)[C@H]1N2C(=O)c3ccccc3C2SC1(C)C (stereo partly specified), the max response rises from -1.52% to -1.51%.

First: CC(C)(C)OC(=O)CNC(=O)c1[nH]cnc1C(=O)N[C@@H](Cc1ccccc1)C(=O)OCc1ccccc1
Second: CCCCCn1c(=O)c(C(=O)Nc2c(C)n(C)n(-c3ccccc3)c2=O)c(O)c2ccccc21
The max response of the first is higher: -1.14% for the first, -1.67% for the second.

Going from CCOC(=O)N1CCN(Cc2nnc(-c3ccccc3Cl)o2)CC1 to CCOC(=O)N1CCN(Cc2nc3cc(NC(C)=O)ccc3n2C)CC1, the max response falls from -1.64% to -2.56%.

First: N/C(=N\S(=O)(=O)c1cc(C(F)(F)F)cc(C(F)(F)F)c1)c1cccs1
Second: CCC(=O)NC(Nc1nc2ccc(C)cc2s1)(C(=O)OC)C(F)(F)F (stereo unspecified)
The max response of the first is lower: 0.609% for the first, 1.01% for the second.

Compared with Cc1nn(Cc2ccc(Cl)cc2)c(Cl)c1/C=N/NC(=O)CNc1ccccc1F, Cn1c(=O)c(Sc2ccc(Cl)cc2)c(O)c2ccccc21 is lower in max response: -0.244% for the first, -5.19% for the second.

Going from Cc1ccc(SCCC(=O)NCc2ccccn2)cc1 to Cc1ccc(SCCC(=O)NC(C(C)C)C(C)C)cc1, the max response rises from -2.86% to 1.28%.

Going from Cc1cc(=O)oc2cc(OCC(=O)N3CCN(c4ccc(F)cc4)CC3)c(Cl)cc12 to COc1cc(/C=C2/C(=O)ON=C2C)ccc1OCc1cccc(F)c1, the max response rises from -1.36% to 27.9%.

Compared with Cc1cc(C)n2nc(SCC(=O)NC(=O)NCc3ccco3)nc2n1, COc1ccc(-n2cnc3cc(NCc4ccco4)ccc32)cc1 is higher in max response: 3.86% for the first, 20.3% for the second.

Compared with COc1ccc(NC(=O)c2cccc(Cl)c2)c[n+]1[O-], O=C(CCN1C(=O)c2ccccc2C1=O)Nc1cccc(F)c1 is lower in max response: -3.34% for the first, -3.51% for the second.

Going from C/C(=N\N(C)C)c1ccc(OCCOc2ccc([N+](=O)[O-])cc2)cc1 to CCOCCCNC(=O)C(NC(=O)c1ccc(=O)[nH]c1)c1ccc(C)cc1 (stereo unspecified), the max response falls from 10.2% to -5.76%.

Compared with CCc1cccc2c(=O)c(C(=O)NCCCOC)c[nH]c12, CCCCCn1c(=O)c(C(=O)NCc2ccccn2)c(O)c2ccccc21 is lower in max response: -0.768% for the first, -1.8% for the second.

Compared with CCOC(=O)C1(CCOC)CCN(Cc2cc3ccccc3s2)CC1, CCOC(=O)C1(CCOc2ccccc2)CCN(Cc2cc(OC)cc(OC)c2)CC1 is lower in max response: -0.534% for the first, -1.48% for the second.

First: Cc1ccc(NC(=O)NC2CCCCC2)cc1S(=O)(=O)N1CCOCC1
Second: CC(C)NC(=O)N1CCN(c2ccncc2S(=O)(=O)N2CCCCC2)CC1
The max response of the first is lower: -2.12% for the first, 0.305% for the second.

Going from Cn1ncc(Br)c1C(=O)NCc1cccs1 to Cc1cc2nc(C)n(CCCNC(=O)Nc3ccccc3)c2cc1C, the max response falls from 2.99% to -3.47%.

Compared with Cc1cc(C)nc(-n2ncc3c2CC(c2ccc(C(C)C)cc2)CC3=O)n1 (stereo unspecified), Cc1cc2c(cc1S(=O)(=O)NCc1ccc(Cl)cc1)OCC(=O)N2 is lower in max response: 3.79% for the first, 1.87% for the second.

Compared with O=C(CN1C(=O)c2cccc3cccc1c23)Nc1ccccc1, C=CCn1c(=O)c(C(=O)Nc2ncccc2O)c(O)c2ccccc21 is higher in max response: -0.618% for the first, 0.679% for the second.

First: CN(CCc1ccccn1)C1CCCN(S(=O)(=O)c2ccccc2Cl)C1 (stereo unspecified)
Second: Cn1c(CCN2CCCC2)nc2cc(NS(=O)(=O)c3ccccc3)ccc21
The max response of the first is lower: -3.81% for the first, 9.99% for the second.

Going from C=CCc1ccccc1OCC(O)CN1CCN(CCO)CC1 (stereo unspecified) to CCC(=O)Nc1ccc2c(c1)nc(CCN1CCN(c3ccccn3)CC1)n2C, the max response falls from -1.25% to -2.39%.

Compared with Cc1[nH]c2ccccc2c1C(=O)CN1CCCC(C)C1 (stereo unspecified), N#Cc1cccc(CN2CCC(=O)N([C@H](CO)c3ccccc3)CC2)c1 is lower in max response: 4.44% for the first, -0.681% for the second.

First: CCN(CC)C(=O)Oc1ccc(OC(=O)N(CC)CC)cc1
Second: CCOc1ccc(/C=N/NC(=O)C(C)Sc2ccccn2)cc1OCC (stereo unspecified)
The max response of the first is higher: 19% for the first, -2.71% for the second.

Compared with N#C/C(=C/c1cccc([N+](=O)[O-])c1)c1nnc2n1CCCCC2, CC(C)(C)c1ccc(C(=O)NCCn2c(N)c(C#N)c3nc4ccccc4nc32)cc1 is lower in max response: -4.02% for the first, -4.74% for the second.

For CCOc1c(Cl)cc(/C=N/O)cc1OC, the max response was 5.27%.

For O=C(N/N=C\c1ccc(Br)cc1)c1ccc(Cn2cccn2)o1, the max response was 19.8% (active).
For CN(C)c1ccc(/C=N/NC(=O)c2ccc(Cn3cc(Br)cn3)o2)cc1, the max response was 56.4% (active).
With CCn1nc(C)c(/C=N/NC(=O)Cc2ccc(Cl)cc2)c1C the max response was 27.9% (active).
For Cc1ccc(SCCSc2ncccn2)cc1, the max response was 44.5% (active).
In the case of CCOCCCNC(=O)c1c[nH]c2cc(C)ccc2c1=O, the max response is reported as 15.4% (active).
In the case of CCOC(=O)C1(CCOC)CCN(Cc2ccc(C(=O)OC)cc2)CC1, the max response is reported as 19.1% (active).
With Cn1c(CN2CCOCC2)nc2cc(NC(=O)c3ccc(Cl)cc3)ccc21 the max response was 32.5% (active).
With Cc1nc2cc(NC(=O)NC3CC3)ccc2n1C the max response was 20.8% (active).
For Cc1nc2cc(NCc3cccs3)ccc2n1C, the max response was 51.1% (active).
With Cc1nc2cc(NC(=O)Nc3cccc(F)c3)ccc2n1C the max response was 23% (active).
With Cn1c(CCN2CCCCCC2)nc2cc(NC(=O)Nc3ccccc3)ccc21 the max response was 59.7% (active).
With Cn1c(=O)c(C(=O)Nc2ncccn2)c(O)c2ccccc21 the max response was 17.3% (active).
In the case of CCCn1c(=O)c(C(=O)Nc2cc(C)ccn2)c(O)c2ccccc21, the max response is reported as 9.34% (active).
For COc1cc(/C=C2/C(=O)ON=C2C)ccc1OCc1ccccc1F, the max response was 76% (active).
In the case of CCOc1cc(/C=N/O)ccc1OCc1ccccc1F, the max response is reported as 30.7% (active).
